From PubChem BioAssay (EPA / NIEHS)
Results filed as inconclusive are left out. The source made the active and inactive calls. Rule for the calls: active = hit-call score of the fitted dose curve at least 0.9, where 1 is the maximum; inconclusive = response in the unintended direction; inactive = score below 0.9.

Assay: Tanguay_ZF_120hpf_SOMI_legacy: (Legacy) Oregon State University Tanguay Lab 120 Hour Post-fertilization zebrafish Assay for Somite Malformation (AID 2283647)
Protocol: Tanguay_ZF_120hpf_legacy is a whole embryo, multiplexed endpoint assay using zebrafish larvae exposed for 120 hours post fertilization on a 96-well plate.Tanguay_ZF_120hpf_SOMI_legacy is one of one assay component(s) measured or calculated from the Tanguay_ZF_120hpf_legacy assay. It is designed to make measurements of zebrafish development as detected with brightfield microscopy of developing zebrafish embryos.Data from the assay component Tanguay_ZF_120hpf_SOMI_legacy was analyzed into 1 assay endpoints. This assay endpoint, Tanguay_ZF_120hpf_SOMI_legacy, was analyzed in the positive analysis fitting direction relative to DMSO as the negative control and baseline of activity. Using a type of morphology reporter, gain-of-signal activity can be used to understand changes in developmentals as they relate to the whole embryo. To generalize the intended target to other relatable targets, this assay endpoint is annotated to the zebrafish development intended target family, where the subfamily is somitogenesis.
Zebrafish husbandry: Tropical 5D wild-type adult zebrafish were housed in at an approximate density of 1000 per 100 gallon tank at the Sinnhuber Aquatic Research Laboratory, Oregon State University, Corvallis, OR. Each tank was kept at standard laboratory conditions of 28C on a 14-h light/10-h dark photoperiod in fish water consisting of reverse osmosis water supplemented with a commercially available salt (Instant Ocean). Spawning funnels were placed into the tanks the night prior, and embryos were collected and staged. To increase bioavailability, the chorion was enzymatically removed using pronase (63.6mg/ml, >/= 3.5U/mg, Sigma-Aldrich: P5147) at 4 hours post fertilization (hpf) using a custom automated dechorionator.Chemical exposures: Six hpf dechorionated embryos were placed 1 embryo per well in a 96-well plate prefilled with 90 ul of EM using automated embryo placement systems (AEPS). Ten microliters of each row of dilution plate 2 was added to 2 exposure plates. The final DMSO concentration used was 0.64% (vol/vol). Thirty-two embryos were also exposed to 5uM trimethyltin chloride (positive control). Plates were sealed to prevent evaporation and foil covered to reduce light exposure and kept in a 28C incubator. Embryos were statically exposed until 120 hpf. At 24 hpf, embryos were assessed for photomotor response using a custom photomotor response analysis tool (PRAT) and for developmental toxicity endpoints (MO24: mortality at 24 hpf, DP: developmental progression, SM: spontaneous movement, and NC: notochord distortion). At 120 hpf, locomotor activity was measured using Viewpoint Zebralab and assessed for 18 endpoints. Zebrafish acquisition and analysis program (ZAAP), a custom program designed to inventory, acquire, and manage zebrafish data, was used to collect developmental endpoints as either present or absent (i.e., binary responses were recorded). If mortality occurred for an embryo (at either 24 or 120 hpf), the non-mortality endpoints were not measured.
In the case of CC(=O)OC1CC(C)OC(C)O1 (stereo not given), the outcome is reported as “inactive”.
For CC(=O)[C@@]1(O)CC[C@H]2[C@@H]3CCC4=CC(=O)CC[C@]4(C)[C@H]3CC[C@@]21C, the outcome was “inactive”.
In the case of CCCCC(CC)COC(=O)CCCCCCCC(=O)OCC(CC)CCCC (stereo not given), the outcome is reported as “inactive”.
With CCCC[C@H]1CN(CC2CCOCC2)C(=O)OC12CCN(C1(C)CCN(C(=O)c3c(C)ncnc3C)CC1)CC2 the outcome was “inactive”.
For CC(=O)CC(c1ccccc1)c1c(O)c2ccccc2oc1=O (stereo not given), the outcome was “inactive”.
In the case of Oc1ccccc1O, the outcome is reported as “inactive”.
For CCCCCCCCCCCCCCCCO, the outcome was “inactive”.
With O=C1CCCCC1 the outcome was “inactive”.
For Cn1cnc2c1c(=O)[nH]c(=O)n2C, the outcome was “inactive”.
With CC1(C)C(=O)NC(=O)N1CO the outcome was “inactive”.
With COC(=O)[C@H]1[C@H]2C[C@@H]3c4[nH]c5cc(OC)ccc5c4CCN3C[C@H]2C[C@@H](OC(=O)c2cc(OC)c(OC)c(OC)c2)[C@@H]1OC the outcome was “inactive”.
For CCC(C)N(C)C(=O)c1cc2ccccc2c(-c2ccccc2Cl)n1 (stereo not given), the outcome was “inactive”.
For CCCCCCCCCC[N+](C)(C)[O-], the outcome was “inactive”.
For CO[C@@H]1COCC[C@@H]1N[C@@H]1CC[C@@](C(=O)N2CCc3ncc(C(F)(F)F)cc3C2)(C(C)C)C1, the outcome was “inactive”.
In the case of Nc1nc(Cl)nc2c1ncn2[C@H]1C[C@H](O)[C@@H](CO)O1, the outcome is reported as “inactive”.
For CCCCCCC(C=O)=Cc1ccccc1, the outcome was “inactive”.
For O=C(N[C@@H](c1ccccc1)[C@@H]1CCCCN1)c1cccc(C(F)(F)F)c1Cl, the outcome was “inactive”.
For CC(=O)OCC(COC(C)=O)OC(C)=O, the outcome was “inactive”.
With CC(COCC(C)OC(=O)c1ccccc1)OC(=O)c1ccccc1 (stereo not given) the outcome was “inactive”.
In the case of C/C=C/C=C/C(=O)O, the outcome is reported as “inactive”.
With Cc1cc(Cc2ccc(N)c(C)c2)ccc1N the outcome was “inactive”.
For c1ccc2occc2c1, the outcome was “inactive”.
For O=C(O)c1[nH]n(-c2ccc(S(=O)(=O)O)cc2)c(=O)c1N=Nc1ccc(S(=O)(=O)O)cc1, the outcome was “inactive”.
For Cc1cc(SC2=C(O)C[C@@](CCc3ccc(N)cc3)(C(C)C)OC2=O)c(C(C)(C)C)cc1CO, the outcome was “inactive”.
With CN(C)C(=O)NC1(c2ccccc2)CCN(CCC[C@]2(c3ccc(Cl)c(Cl)c3)CCCN(C(=O)c3ccccc3)C2)CC1 the outcome was “inactive”.
For CCCCCCCCCCCCCCOS(=O)(=O)O, the outcome was “inactive”.
In the case of NC=O, the outcome is reported as “inactive”.
For O=C1c2c(O)cccc2Cc2cccc(O)c21, the outcome was “inactive”.
In the case of NCCOCCOCCN, the outcome is reported as “inactive”.
In the case of CC(=O)O, the outcome is reported as “inactive”.
For CC1=C(C)S(=O)(=O)CCS1(=O)=O, the outcome was “inactive”.
In the case of CN(C)CCCN1c2ccccc2Sc2ccc(Cl)cc21, the outcome is reported as “inactive”.
With CSc1ccc(Oc2ccc(S(N)(=O)=O)cc2CN(C)C)cc1C the outcome was “inactive”.
With CCCCOC(=O)CCCCC(=O)OCCCC the outcome was “inactive”.
In the case of CC(N)=O, the outcome is reported as “inactive”.
In the case of O=C(NS(=O)(=O)/C=C/c1cccs1)c1ccc(F)cc1Br, the outcome is reported as “inactive”.
In the case of CC(C)(O)c1ccc(CNC(=O)c2cccnc2Oc2ccc(F)cc2)cc1, the outcome is reported as “inactive”.
In the case of S=c1[nH]c2ccccc2s1, the AC50 is reported as 44.5 µM (active).
With CCCCC(CC)COP(=O)(OCC(CC)CCCC)OCC(CC)CCCC (stereo not given) the outcome was “inactive”.
With O=NO the outcome was “inactive”.
